Our source for the Inhibition values is ChEMBL document CHEMBL1157539, “Thousands of chemical starting points for antimalarial lead identification” (Nature, 2010).

Holding throughout (format): functional
The test system of assay [1] is Plasmodium falciparum. Kind of assay: GSK_TCMDC: Inhibition of Plasmodium falciparum 3D7 in whole red blood cells, using parasite LDH activity as an index of growth. Test compounds present at 2uM.
Assay [2] relates to Plasmodium falciparum. Kind of assay: GSK_TCMDC: Inhibition of Plasmodium falciparum Dd2 in whole red blood cells, using parasite LDH activity as an index of growth. Test compounds present at 2uM.
For assay [3], the system named is HepG2. Kind of assay: GSK_TCMDC: Percent inhibition of human HepG2 cell line. Test compounds present at 10uM.

The Inhibition is the change of the read-out against control, counted positive when it falls. The low end stands for a weak effect, the high end for a strong effect. With `COc1ccc(S(=O)(=O)N2CCC(NS(=O)(=O)c3ccc(F)cc3)CC2)cc1`, the Inhibition in assay [1] was found to be 80%; in assay [2], 0%; in assay [3], 3%.

Regarding `COc1cc2nc(Nc3ccc4c(c3)OCCO4)nc(N)c2cc1OC.Cl`, the Inhibition amounted to 100% in assay [1], 80% in assay [2] and 13% in assay [3].

In the case of `O=C(N[C@H]1CCN(Cc2ccc(OC3CCN(Cc4ccccc4)CC3)c(Br)c2)C1)c1ccc(Cl)c(Cl)c1.O=C(O)C(F)(F)F`, the Inhibition was found to be 100% in assay [1], 30% in assay [2] and 55% in assay [3].

Take `CCCCCN1CCCC(CNS(=O)(=O)c2ccc(C(=O)Nc3ccc(C(F)(F)F)cc3)cc2)C1.O=C(O)C(F)(F)F` (stereo unspecified): the Inhibition is 94% in assay [1], 0% in assay [2] and 51% in assay [3].

Take `COc1ccc(-c2cc3ncn(CC(=O)N4CCN(c5cccc(OC)c5)CC4)c(=O)c3s2)cc1`: the Inhibition in assay [1] amounted to 84%; in assay [2], 26%; in assay [3], 49%.

Regarding `NC1CCN(Cc2cccc(-c3cccc(-c4nc5ccccc5[nH]4)c3)c2)C1.O=C(O)C(F)(F)F` (stereo unspecified), the Inhibition in assay [1] worked out at 100%; in assay [2] it was 0%; in assay [3] it was 14%.

Take `CC1=C(C(=O)Nc2ccccc2)C(c2ccc([N+](=O)[O-])cc2)n2ncc(C(=O)Nc3ccccc3)c2N1` (stereo unspecified): the Inhibition in assay [1] amounted to 86%; in assay [2], 68%; in assay [3] it was 9%.

As to `Br.C=CCNC(CCCCC)c1ccc(OCCOc2ccc(C(CCCCC)NCC=C)cc2)cc1` (stereo unspecified), the Inhibition in assay [1] is recorded as 88%; in assay [2] it was 48%; in assay [3], 100%.

`CC(=O)N/N=C/[C@H](CCc1ccccc1)NC(=O)[C@H](CC(C)C)NC(=O)c1ccc(OCCN2CCOCC2)cc1`: the Inhibition in assay [1] is 96%; in assay [2], 87%; in assay [3], 4%.

With `Cc1nc(C(=O)N2CCCC[C@H]2CNC(=O)c2ccc(-c3ccc(N4CCCC4=O)cc3C)cc2)c(-c2ccc(F)cc2)s1`, the Inhibition in assay [1] was determined as 98%; in assay [2], 94%; in assay [3] it was 6%.

With `CC(=O)NCCNc1nccc(N2CCc3ncnc(Nc4ccc(OCc5ccccn5)c(Cl)c4)c3C2)n1`, the Inhibition in assay [1] is reported as 99%; in assay [2], 99%; in assay [3], 0%.

As to `O=C(CCc1c[nH]cn1)Nc1cccc(-c2ccc(-c3nc4cc(F)ccc4[nH]3)cc2)c1`, the Inhibition in assay [1] is 100%; in assay [2], 79%; in assay [3], 18%.

For `Cc1cc(OCCCN2CCC(NS(=O)(=O)c3ccc(Cl)c(Cl)c3)CC2)c2ccccc2n1`, the results for the Inhibition in assay [1], in assay [2] and in assay [3] were 96%, 35% and 11%, respectively.

Consider `CC1CN(c2cc(=O)n(Cc3cccc(NC(=O)Nc4ccc(-c5ccccc5)cc4)c3)cn2)CC(C)N1.O=C(O)C(F)(F)F` (stereo unspecified), for which the Inhibition worked out at 100% in assay [1], 63% in assay [2] and 2% in assay [3].

For the compound `Cc1cccc2nc(-c3ccc(-c4cccc(CN5CCCC5CN)c4)cc3)[nH]c12.O=C(O)C(F)(F)F` (stereo unspecified), the Inhibition in assay [1] was 91%; in assay [2] it was 32%; in assay [3] it was 7%.

As to `CC(=O)Nc1ccc(Nc2ncc([N+](=O)[O-])c(Nc3ccccc3C(N)=O)n2)cc1.Cl`, the Inhibition in assay [1] is listed as 98%; in assay [2] it was 97%; in assay [3], 42%.

For `Cn1cc(C(=O)Nc2cccc(-c3cccc(-c4nc5ccccc5[nH]4)c3)c2)n(C)c1=O`, the Inhibition in assay [1] was 99%; in assay [2], 60%; in assay [3], 0%.

For the compound `Cl.N#Cc1ccc2c(c1)CCN(CCC1CCC(NC(=O)/C=C/c3ccc(F)c4ccccc34)CC1)CC2` (stereo unspecified), the figures for the Inhibition in assay [1], in assay [2] and in assay [3] were 95%, 19% and 29%, respectively.

With `O=C(Cn1c2ccccc2c(=O)c2ccc(Cl)cc21)Nc1ccc(C(F)(F)F)cc1`, the figures for the Inhibition in assay [1], in assay [2] and in assay [3] were 99%, 100% and 30%, respectively.

On to `Oc1nc(Cc2ccccc2)nc2ccc(Cl)cc12`, for which the Inhibition in assay [1] is listed as 92%; in assay [2] it was 76%; in assay [3], 13%.

Consider `CC(C#N)Cc1ccc(-c2cnc(N)c3cc(-c4ccnc(N)n4)ccc23)cc1` (stereo unspecified), for which the Inhibition was 96% in assay [1], 62% in assay [2] and 56% in assay [3].

For the compound `CCC[C@@H]([C@@H](CC(C)C)C(=O)N[C@@H](CCCNc1nccc(C(F)(F)F)n1)C(=O)Nc1nccs1)N(O)C=O`, the Inhibition worked out at 99% in assay [1], 98% in assay [2] and 0% in assay [3].

Regarding `Nc1cccc(CNCc2cccc(-c3ccc(-c4nc5ccccc5[nH]4)cc3)c2)c1.O=C(O)C(F)(F)F`, the values for the Inhibition in assay [1], in assay [2] and in assay [3] were 100%, 92% and 0%, respectively.

For `Oc1ccc2[nH]c(-c3ccc(OC(F)(F)F)cc3)nc2c1CNC1CCCC1`, the Inhibition was found to be 99% in assay [1], 97% in assay [2] and 32% in assay [3].

Consider `CCN(CCO)CCCC(C)Nc1ccnc2cc(Cl)ccc12.O=S(=O)(O)O` (stereo unspecified) [HYDROXYCHLOROQUINE SULFATE], for which the Inhibition in assay [1] is 99%; in assay [2] it was 0%; in assay [3], 3%.

`O=C(N[C@H]1CCN(CCc2ccc(O[C@H]3CCNC3)c(Br)c2)C1)c1ccc(Cl)c(Cl)c1.O=C(O)C(F)(F)F`: the Inhibition is 100% in assay [1], 0% in assay [2] and 28% in assay [3].

On to `Cc1occc1C(=O)Nc1nc(-c2ccccn2)nc2ccsc12`, for which the figures for the Inhibition in assay [1], in assay [2] and in assay [3] were 98%, 98% and 68%, respectively.
